Test results reported in PubChem BioAssay (Tox21).
Where “and” joins values, the source holds several entries; their conditions need not be identical. Identical values can stand only once. Records with an inconclusive call do not appear. Calls of active or inactive are those of the source. Unless noted, calls come from the whole dose curve; as a rule, active = well fitted curve in the direction sought with a large enough effect in the repeat runs; inconclusive = weak or mixed curves; inactive = no such curve, though single readings can be large; an effect the other way counts as inactive or inconclusive.

Columns and labels:
[1] = qHTS assay to identify small molecule antagonists of the androgen receptor (AR) signaling pathway using the MDA cell line in the presence of 0.5 nM R1881 - cell viability counter screen (AID 1259242); note: nearly all actives have a fitted effect of over 45% in size; note: potency is the fitted concentration of half-maximal effect
In short: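 Cytotoxicity toward MDA-kb2 cells is measured by CellTiter-Fluor live-cell protease fluorescence after 16 hr compound exposure at 37C in the presence of 0.5 nM R1881 stimulator.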

[2] = target: Androgen receptor (Homo sapiens) (UniProt P10275); test: qHTS assay to identify small molecule antagonists of the androgen receptor (AR) signaling pathway using the MDA cell line in the presence of 0.5 nM R1881 (AID 1259243); note: nearly all actives have a fitted effect of over 50% in size; note: potency is the fitted concentration of half-maximal effect
In short: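 Steps: seed MDA-kb2 cells, incubate 5 hr at 37C; pin-transfer compounds in DMSO; add R1881 to 0.5 nM final; incubate 16 hr; add ONE-Glo, wait 30 min at room temperature; read luminescence.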

[3] = target: Estrogen receptor (Homo sapiens) (UniProt P03372); test: qHTS assay to identify small molecule antagonists of the estrogen receptor alpha (ER-alpha) signaling pathway using the BG1 cell line in the presence of 0.1 nM 17-beta-estradiol (AID 1259244); note: nearly all actives have a fitted effect of over 50% in size; note: potency is the fitted concentration of half-maximal effect
In short: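 After 5 days in hormone-depleted medium (charcoal-stripped serum, no phenol red), VM7Luc4E2 cells were seeded, incubated 24 h, then co-treated with compound and 0.1 nM (final) estradiol for 22 h before luminescence detection.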

[4] = qHTS assay to identify small molecule HDAC inhibitors - cell viability counter screen (AID 1259365); note: series mostly up to about 92 µM; nearly all actives have a fitted effect of over 50% in size
In short: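 HCT-116 (wild type), 1,500 cells/well, overnight 37C/5% CO2; compound in DMSO 2hr; CellTiter-Glo 30min RT; luminescence read.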

[5] = qHTS assay to identify small molecule agonists of the sonic hedgehog signaling (Shh) pathway - cell viability counter screen (AID 1259366); note: nearly all actives have a fitted effect of over 50% in size
In short: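 CellTiter-Fluor fluorescence read-out, 1 hr at 37C, added after 23hr compound exposure. Cells: 3T3 Gli1-Luc, an NIH/3T3 clone with stably integrated Gli1-Luc reporter, plated 4hr before compound.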

[6] = qHTS assay to identify small molecule antagonists of the sonic hedgehog signaling (Shh) pathway - cell viability counter screen (AID 1259367); note: nearly all actives have a fitted effect of over 55% in size
In short: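 NIH/3T3-derived Gli1-Luc reporter cells, 2,000/well, plated 4 hr before compound addition, then stimulated with conditioned medium for 24 hr at 37C. Viability measured in the same wells by CellTiter-Fluor fluorescence, reagent added at 23 hr for 1 hr.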

[7] = qHTS assay to identify small molecule agonists of the sonic hedgehog signaling (Shh) pathway (AID 1259368; calls by dose curve;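 note: NIH/3T3-derived 3T3Gli1-Luc cells carrying a stable Gli1-driven firefly luciferase reporter; series mostly up to about 92 µM; nearly all actives have a fitted effect of over 15% in size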)
In short: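 Steps: seed 3T3 Gli1-Luc cells, incubate 4 hr at 37 C, pin-transfer compounds in DMSO alongside a positive control, incubate 24 hr, add luciferase detection reagent, wait 30 min at room temperature, read luminescence.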

[8] = qHTS assay to identify small molecule antagonists of the sonic hedgehog signaling (Shh) pathway (AID 1259369; calls by dose curve; note: nearly all actives have a fitted effect of over 45% in size; note: potency is the fitted concentration of half-maximal effect)
In short: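 Inhibition of Shh signalling is measured as reduced Gli1-response-element firefly luciferase output in an NIH/3T3-derived stable reporter clone stimulated with conditioned medium for 24hr.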

[9] = target: Estrogen receptor beta (Homo sapiens) (UniProt Q92731); test: qHTS assay to identify small molecule agonists of the estrogen receptor beta (ER-beta) signaling pathway (AID 1259377; active = well fitted activation curve with a large enough effect in the signal ratio in the repeat runs, not every such curve was filed as active; the % refers to the signal ratio)
In short: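 Beta-lactamase reporter readout: fluorescence of LiveBLAzer B/G FRET substrate after 2 h at room temperature, following 16 h compound treatment of ER-beta-UAS-bla HEK293T cells at 37C in 2% charcoal-stripped FBS medium.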

[10] = qHTS assay to identify small molecule agonists of the androgen receptor (AR) signaling pathway in the presence of an antagonist - cell viability counter screen (AID 1259379); note: nearly all actives have a fitted effect of over 25% in size; note: potency is the fitted concentration of half-maximal effect;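 for activity change, negative = cytotoxicity: MDA-kb2 human breast cancer cells carrying an MMTV luciferase reporter; series mostly up to about 92 µM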
In short: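 Fluorescence from CellTiter-Fluor, added after 15 hr and read 1 hr later, gave cell viability. Cells were MDA-kb2 exposed to compounds (15 concentrations) in the presence of 3.0uM nilutamide at 37C, 0% CO2.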

[11] = qHTS assay to identify small molecule agonists of the estrogen receptor beta (ER-beta) signaling pathway - cell viability counter screen (AID 1259380); note: nearly all actives have a fitted effect of over 30% in size; note: potency is the fitted concentration of half-maximal effect
In short: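 Same-well viability counter screen. Cells: ER-beta-UAS-bla HEK293T, plated 6 hr before compound, in 2% charcoal-stripped FBS. Compound exposure 16 hr, 37C; viability by CellTiter-Glo luminescence after 30 min at room temperature.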

[12] = target: Androgen receptor (Homo sapiens) (UniProt P10275); test: qHTS assay to identify small molecule agonists of the androgen receptor (AR) signaling pathway in the presence of an antagonist (AID 1259381; calls by dose curve; note: nearly all actives have a fitted effect of over 15% in size)
In short: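 Cells are MDA-kb2 (human breast carcinoma, MMTV-luc, AR/GR responsive). Nilutamide is present at 3.0uM final throughout; compounds are added at 15 concentrations and incubated 16hr at 37C before ONE-Glo luminescence detection.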

[13] = qHTS assay to identify small molecule antagonists of the estrogen receptor beta (ER-beta) signaling pathway - cell viability counter screen (AID 1259382); note: nearly all actives have a fitted effect of over 55% in size; note: potency is the fitted concentration of half-maximal effect; for activity change, negative = cytotoxicity: series mostly up to about 92 µM
In short: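 Following a 6 hr plating period, HEK293T cells carrying a UAS-driven beta-lactamase reporter under ER-beta control received compounds and 1nM E2 (final). After 16 hr at 37C and 2 hr substrate loading, CellTiter-Glo luminescence indicated viability.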

[14] = target: Estrogen receptor (Homo sapiens) (UniProt P03372); test: qHTS assay to identify small molecule agonists of the estrogen receptor alpha (ER-alpha) signaling pathway in the presence of an antagonist (AID 1259383; calls by dose curve; note: top concentration of the series differs between compounds; nearly all actives have a fitted effect of over 15% in size)
In short: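 Cells are hormone-deprived for 5 days (charcoal-stripped FBS, no phenol red), plated for 24hr, spiked with 10.0nM ICI-182,780, then dosed at 15 concentrations. After 22hr at 37C, ONE-Glo luminescence reports ERE-luciferase activity.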

[15] = qHTS assay to identify small molecule agonists or antagonists of the thyroid stimulating hormone receptor (TSHR) signaling pathway - wild type cell line counter screen (AID 1259384; calls by dose curve)
In short: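 Wild-type Hek293 cells, 800/well, 18 h at 37C, then compound with Ro20-1724 for 30 min RT. cAMP by HTRF (cAMP-d2/anti-cAMP cryptate), 1 h RT, fluorescence read. 15 concentrations, triplicates.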

[16] = target: Thyrotropin receptor (Homo sapiens) (UniProt P16473); test: qHTS assay to identify small molecule antagonists of the thyroid stimulating hormone receptor (TSHR) signaling pathway (AID 1259385; calls by dose curve; note: nearly all actives have a fitted effect of over 20% in size)
In short: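 TSHR-HEK293 cells (800/well) plated 18 h, then compounds with Ro20-1724 and TSH at 1.5 ng/mL final, 30 min at room temperature. cAMP quantified by HTRF (cAMP-d2/anti-cAMP-cryptate, 1 h); 15 concentrations in triplicate.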

[17] = qHTS assay to identify small molecule agonists of the estrogen receptor alpha (ER-alpha) signaling pathway in the presence of an antagonist - cell viability counter screen (AID 1259386);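 note: cells exposed to compounds for 22 h at 37 °C before the viability read; nearly all actives have a fitted effect of over 30% in size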; note: potency is the fitted concentration of half-maximal effect; for activity change, negative = cytotoxicity: series mostly up to about 92 µM
In short: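 Cells are starved of estrogens for 5 days in charcoal-stripped serum, seeded for 24hr and co-treated with ICI-182,780 (10.0nM final) and test compounds. After 22hr at 37C, viability is read as CellTiter-Fluor fluorescence.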

[18] = qHTS assay to identify small molecule HDAC inhibitors (AID 1259364); note: top concentration of the series differs between compounds; nearly all actives have a fitted effect of over 45% in size
In short: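 Homogeneous cell-based luminescent assay of endogenous class I/II HDAC activity; HCT-116 cells, 2 h compound exposure, 30 min HDAC-Glo development at RT.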

[19] = target: Estrogen receptor beta (Homo sapiens) (UniProt Q92731); test: qHTS assay to identify small molecule antagonists of the estrogen receptor beta (ER-beta) signaling pathway (AID 1259378; active = well fitted inhibition curve with a large enough effect in the signal ratio in the repeat runs, not every such curve was filed as active; the % refers to the signal ratio; note: potency is the fitted concentration of half-maximal effect)
In short: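 ER-beta-UAS-bla HEK293T cells in 2% charcoal-stripped FBS medium treated with compound plus 1nM final 17-beta-estradiol for 16 hr at 37C. Beta-lactamase reporter read by FRET substrate fluorescence after 2 hours at room temperature.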
% is set by controls: 0 for no effect and ±100 for the full control effect.

Sequence of Estrogen receptor beta (Homo sapiens) (Q92731 whole entry, looked up): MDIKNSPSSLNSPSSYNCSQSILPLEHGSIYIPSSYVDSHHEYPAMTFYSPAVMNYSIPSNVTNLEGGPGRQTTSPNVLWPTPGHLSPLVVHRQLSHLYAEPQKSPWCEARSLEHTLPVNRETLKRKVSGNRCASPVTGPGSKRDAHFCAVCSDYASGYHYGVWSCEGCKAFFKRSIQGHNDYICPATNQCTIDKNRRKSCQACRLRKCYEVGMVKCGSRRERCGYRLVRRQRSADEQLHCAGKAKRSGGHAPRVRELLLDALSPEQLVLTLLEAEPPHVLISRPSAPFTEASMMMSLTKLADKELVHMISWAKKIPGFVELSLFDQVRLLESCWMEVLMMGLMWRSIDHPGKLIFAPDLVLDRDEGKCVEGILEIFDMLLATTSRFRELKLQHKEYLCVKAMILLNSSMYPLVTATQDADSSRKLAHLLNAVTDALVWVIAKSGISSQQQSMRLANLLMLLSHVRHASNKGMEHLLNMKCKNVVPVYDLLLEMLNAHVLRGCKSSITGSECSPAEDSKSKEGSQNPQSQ
Sequence of Thyrotropin receptor (Homo sapiens) (P16473 whole entry, looked up): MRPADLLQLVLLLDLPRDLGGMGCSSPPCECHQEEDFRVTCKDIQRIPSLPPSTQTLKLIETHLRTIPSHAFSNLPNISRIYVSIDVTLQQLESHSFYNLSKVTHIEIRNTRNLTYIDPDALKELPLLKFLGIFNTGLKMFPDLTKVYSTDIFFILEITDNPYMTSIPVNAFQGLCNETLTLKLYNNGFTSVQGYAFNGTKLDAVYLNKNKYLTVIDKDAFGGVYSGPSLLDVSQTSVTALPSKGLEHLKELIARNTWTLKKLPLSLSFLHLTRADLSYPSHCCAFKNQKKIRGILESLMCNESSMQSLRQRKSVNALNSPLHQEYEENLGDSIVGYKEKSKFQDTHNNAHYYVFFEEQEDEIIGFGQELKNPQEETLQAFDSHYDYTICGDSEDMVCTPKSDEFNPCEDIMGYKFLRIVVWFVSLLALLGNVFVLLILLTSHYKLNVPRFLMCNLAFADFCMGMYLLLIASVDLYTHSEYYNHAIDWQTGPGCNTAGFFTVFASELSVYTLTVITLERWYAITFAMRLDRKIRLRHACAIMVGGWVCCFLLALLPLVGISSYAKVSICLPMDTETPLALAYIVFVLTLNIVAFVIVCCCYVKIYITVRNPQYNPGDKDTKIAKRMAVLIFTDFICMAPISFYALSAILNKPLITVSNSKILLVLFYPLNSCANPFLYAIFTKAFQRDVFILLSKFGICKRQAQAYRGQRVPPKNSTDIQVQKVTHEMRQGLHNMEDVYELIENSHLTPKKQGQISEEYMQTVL
Sequence of Estrogen receptor (Homo sapiens) (P03372 whole entry, looked up): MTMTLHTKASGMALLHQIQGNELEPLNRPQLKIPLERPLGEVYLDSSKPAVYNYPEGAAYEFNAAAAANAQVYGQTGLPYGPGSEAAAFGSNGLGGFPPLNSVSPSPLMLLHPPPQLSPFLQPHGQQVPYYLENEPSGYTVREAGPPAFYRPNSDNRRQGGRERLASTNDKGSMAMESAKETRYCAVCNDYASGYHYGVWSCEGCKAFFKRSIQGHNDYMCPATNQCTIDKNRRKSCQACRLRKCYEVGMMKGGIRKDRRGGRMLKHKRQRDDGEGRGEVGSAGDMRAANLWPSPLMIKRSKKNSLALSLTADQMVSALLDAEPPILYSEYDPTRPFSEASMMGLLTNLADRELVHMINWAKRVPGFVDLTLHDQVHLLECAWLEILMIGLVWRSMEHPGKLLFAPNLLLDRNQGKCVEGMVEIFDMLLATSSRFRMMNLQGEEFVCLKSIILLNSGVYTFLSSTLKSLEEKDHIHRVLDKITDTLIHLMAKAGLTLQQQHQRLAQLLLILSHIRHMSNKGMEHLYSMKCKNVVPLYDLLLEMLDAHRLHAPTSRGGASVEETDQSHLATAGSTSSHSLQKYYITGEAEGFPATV
Sequence of Androgen receptor (Homo sapiens) (P10275 whole entry, looked up): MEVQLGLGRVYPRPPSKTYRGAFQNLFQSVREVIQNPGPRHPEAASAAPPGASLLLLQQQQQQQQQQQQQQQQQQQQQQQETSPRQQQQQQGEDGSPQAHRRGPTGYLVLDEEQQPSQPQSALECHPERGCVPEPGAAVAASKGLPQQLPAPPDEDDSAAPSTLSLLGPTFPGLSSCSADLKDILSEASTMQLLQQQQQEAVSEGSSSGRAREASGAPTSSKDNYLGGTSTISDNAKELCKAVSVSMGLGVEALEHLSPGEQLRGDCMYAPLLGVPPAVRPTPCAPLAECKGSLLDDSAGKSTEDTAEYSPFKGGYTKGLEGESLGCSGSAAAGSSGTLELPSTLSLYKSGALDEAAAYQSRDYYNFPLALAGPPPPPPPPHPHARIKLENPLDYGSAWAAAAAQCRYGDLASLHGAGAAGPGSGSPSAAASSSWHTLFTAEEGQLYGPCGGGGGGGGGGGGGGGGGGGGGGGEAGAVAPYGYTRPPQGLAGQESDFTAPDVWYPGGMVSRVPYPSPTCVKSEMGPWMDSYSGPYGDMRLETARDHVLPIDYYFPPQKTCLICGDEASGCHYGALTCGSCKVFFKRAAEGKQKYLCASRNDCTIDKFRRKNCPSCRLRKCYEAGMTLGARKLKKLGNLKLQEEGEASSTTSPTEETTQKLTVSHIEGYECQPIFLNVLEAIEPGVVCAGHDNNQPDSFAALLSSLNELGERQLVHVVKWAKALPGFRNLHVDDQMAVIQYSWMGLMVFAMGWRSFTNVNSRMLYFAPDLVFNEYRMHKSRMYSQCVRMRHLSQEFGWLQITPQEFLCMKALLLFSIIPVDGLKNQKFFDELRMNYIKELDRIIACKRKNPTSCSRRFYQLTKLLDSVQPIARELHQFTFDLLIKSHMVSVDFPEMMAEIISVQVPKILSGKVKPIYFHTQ

C=C/C=C/C=C/CCCCC
inactive: viability change, negative = cytotoxic [1] -0.871% [at 19 µM] | activity, negative = inhibition [2] 3% [at 19 µM] | activity change, negative = inhibition [3] -0.135% [at 19 µM] | activity change, negative = cytotoxicity [4] -0.499% [at 19 µM] | viability change, negative = cytotoxic [5] -4.32% [at 19 µM] | viability change, negative = cytotoxic [6] -2.58% [at 19 µM] | activity change [7] -0.134% [at 18.9 µM, stronger effect = higher value] | activity change, negative = inhibition [8] -23.5% [at 19 µM] | activation [9] -0.263% [at 19 µM] | activity change, negative = cytotoxicity [10] 1.29% [at 19 µM] | activity change, negative = cytotoxicity [11] -7.99% [at 19 µM] | activation [12] 5.43% [at 19 µM] | activity change, negative = cytotoxicity [13] 0.024% [at 19 µM] | activation [14] -1.21% [at 19 µM] | cAMP activity change [15] 0.413% [at 18.9 µM] | activity change, negative = inhibition [16] 1.23% [at 19 µM] | activity change, negative = cytotoxicity [17] -2.67% [at 19 µM]

CCN=c1cc2oc3cc(NCC)c(C)cc3c(-c3ccccc3C(=O)OCC)c-2cc1C
active: Potency [1] 965 nM and 864 nM | Potency [2] 122 nM and 217 nM | Potency [3] 86 nM and 306 nM | Potency [8] 1.08 µM and 545 nM | Potency [19] 0.272 µM | Potency [10] 272 nM and 306 nM | Potency [11] 54.3 µM and 24.3 µM | Potency [13] 54.3 µM and 34.4 µM | Potency [17] 9.65 µM and 9.69 µM
inactive: Potency [18] | Potency [6] | Potency [7] | Potency [9] | Potency [12] | Potency [14]

CO[Si](CCC1CCC2OC2C1)(OC)OC (centres undefined)
inactive: Potency [1] | Potency [2] | Potency [3] | Potency [18] | Potency [5] | Potency [6] | Potency [7] | Potency [8] | Potency [10] | Potency [11] | Potency [12] | Potency [13] | Potency [14] | outcome [15] | Potency [16] | Potency [17]

Cc1ccc(O)cn1
inactive: Potency [1] | Potency [2] | Potency [3] | Potency [4] | Potency [5] | Potency [6] | Potency [7] | Potency [10] | Potency [11] | Potency [12] | Potency [13] | Potency [14] | outcome [15] | Potency [16] | Potency [17]

Oc1cc2ccccc2cc1O
inactive: Potency [1] | Potency [3] | Potency [18] | Potency [4] | Potency [5] | Potency [6] | Potency [7] | Potency [10] | Potency [12] | Potency [13] | Potency [14] | outcome [15] | Potency [17]
active: Potency [2] 30.6 µM

CC(C)(C)c1n[nH]c(=O)n(N)c1=O
inactive: Potency [1] | Potency [2] | Potency [3] | Potency [18] | Potency [4] | Potency [5] | Potency [6] | Potency [8] | Potency [9] | Potency [10] | Potency [11] | Potency [12] | Potency [13] | Potency [14] | outcome [15] | Potency [16] | Potency [17]

CC1CCCCC1
inactive: Potency [1] | Potency [2] | Potency [3] | Potency [18] | Potency [5] | Potency [6] | Potency [8] | Potency [19] | Potency [10] | Potency [11] | Potency [12] | Potency [13] | Potency [14] | outcome [15] | Potency [17]
